Several values for one entry are separate records, joined by “and”; a condition that tells them apart may be missing. Equal values may be shown once. Records with an inconclusive call do not appear. Some structures have more than one record in an assay (separate samples or runs), and their calls can disagree. Activity calls are given as the source filed them. Unless noted, the call rests on the fitted dose curve; in most records, active means well fitted curve in the direction sought with a large enough effect in the repeat runs; inconclusive means weak or mixed curves; inactive means no such curve, though single readings can be large; an effect the other way counts as inactive or inconclusive.
How the values were obtained:
[1] = target: Luciferin 4-monooxygenase (Photinus pyralis) (UniProt P08659); experiment: qHTS assay to identify small molecule inhibitors of firefly luciferase (AID 1224835); further: nearly all actives have a fitted effect of over 25% in size; further: potency means the concentration at half of the fitted maximal effect
Luciferin 4-monooxygenase (Photinus pyralis), sequence (P08659 whole entry, looked up): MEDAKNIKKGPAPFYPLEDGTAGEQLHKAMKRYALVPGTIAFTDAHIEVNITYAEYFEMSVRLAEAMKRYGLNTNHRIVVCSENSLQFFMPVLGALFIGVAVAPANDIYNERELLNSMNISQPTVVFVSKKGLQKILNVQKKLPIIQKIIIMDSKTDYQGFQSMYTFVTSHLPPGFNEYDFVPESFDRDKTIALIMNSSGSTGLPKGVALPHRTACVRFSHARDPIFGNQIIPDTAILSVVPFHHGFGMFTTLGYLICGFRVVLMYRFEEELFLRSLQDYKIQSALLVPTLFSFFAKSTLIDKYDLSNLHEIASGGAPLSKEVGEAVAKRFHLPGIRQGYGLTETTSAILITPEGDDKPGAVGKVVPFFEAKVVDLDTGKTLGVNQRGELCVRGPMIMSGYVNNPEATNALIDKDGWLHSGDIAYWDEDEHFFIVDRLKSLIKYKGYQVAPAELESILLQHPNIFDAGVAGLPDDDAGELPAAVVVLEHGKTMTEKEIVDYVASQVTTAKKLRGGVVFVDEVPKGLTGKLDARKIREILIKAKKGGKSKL
Summary of the method: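 Biochemical qHTS: compounds run as interplate titrations against purified firefly enzyme, with D-luciferin and ATP each at its KM concentration. Light output recorded by CCD imaging.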

[2] = qHTS assay to identify small molecule antagonists of the constitutive androstane receptor (CAR) signaling pathway - cell viability counter screen (AID 1224837); further: nearly all actives have a fitted effect of over 45% in size; further: potency means the concentration at half of the fitted maximal effect
Summary of the method: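 Multiplexed cytotoxicity read-out for the CAR antagonist screen: double-stable HepG2-CYP2B6-hCAR cells co-treated with 50 nM CITCO (final) and compound over 15 concentrations, incubated 23 hr, then assessed by CellTiter-Fluor fluorescence.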

[3] = target: Nuclear receptor subfamily 1 group I member 3 (Homo sapiens) (UniProt Q14994); experiment: qHTS assay to identify small molecule antagonists of the constitutive androstane receptor (CAR) signaling pathway (AID 1224838); further: nearly all actives have a fitted effect of over 40% in size; further: potency means the concentration at half of the fitted maximal effect
Nuclear receptor subfamily 1 group I member 3 (Homo sapiens), sequence (Q14994 whole entry, looked up): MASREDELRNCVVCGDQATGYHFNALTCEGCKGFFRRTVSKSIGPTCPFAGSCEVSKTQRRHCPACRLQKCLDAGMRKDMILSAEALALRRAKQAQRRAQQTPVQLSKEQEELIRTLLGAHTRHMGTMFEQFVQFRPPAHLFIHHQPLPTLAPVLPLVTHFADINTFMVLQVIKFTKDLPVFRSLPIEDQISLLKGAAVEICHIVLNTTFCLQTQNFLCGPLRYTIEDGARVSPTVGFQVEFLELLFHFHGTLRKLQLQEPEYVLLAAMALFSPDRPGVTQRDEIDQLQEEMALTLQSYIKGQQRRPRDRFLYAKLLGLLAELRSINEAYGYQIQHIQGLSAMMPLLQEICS
Summary of the method: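 Compounds were titrated across 15 concentrations onto HepG2 cells double-stably expressing hCAR and a CYP2B6-2.2kb reporter, together with 50 nM CITCO (final). After 24 h at 37 C, luciferase activity was measured by luminescence.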

[4] = target: Nuclear receptor subfamily 1 group I member 3 (Homo sapiens) (UniProt Q14994); experiment: qHTS assay to identify small molecule agonists of the constitutive androstane receptor (CAR) signaling pathway (AID 1224839); further: nearly all actives have a fitted effect of over 15% in size; further: potency means the concentration at half of the fitted maximal effect;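 on activation: HepG2 cells stably carrying human CAR and a CYP2B6 luciferase reporter; on the % scale 0 is the no-effect control and ±100 the full control effect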
Summary of the method: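 Using human hepatoma HepG2 cells engineered with hCAR and a CYP2B6-2.2kb reporter, 15-concentration compound series were incubated 24 h alongside PK11195 at 0.75 uM final, with luminescence quantified afterwards.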

[5] = qHTS assay to identify small molecule antagonists of the estrogen related receptor signaling pathway with the pleiotropic PPARgamma coactivator (PGC) from Tox21 10K library - cell viability counter screen (AID 1224840; active means well fitted cell-killing curve with a large enough effect in the repeat runs, not every such curve was filed as active; further: nearly all actives have a fitted effect of over 40% in size; further: potency means the concentration at half of the fitted maximal effect)
Summary of the method: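 Step one, plate 2,000 PGC/ERR cells per well; step two, incubate 6 h at 37 C/5% CO2; step three, pin-transfer compounds; step four, incubate 17.5 h; step five, add CellTiter-Fluor and read fluorescence after 30 min.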

[6] = qHTS assay to identify small molecule antagonists of the estrogen related receptor signaling pathway with the pleiotropic PPARgamma coactivator (PGC) from Tox21 10K library (AID 1224841; call rule not given here; further: potency means the concentration at half of the fitted maximal effect; actives are mostly falling curves and most rising ones were filed inactive; nearly all actives have a fitted effect of over 50% in size)
Summary of the method: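 Antagonism in this quantitative HTS is taken from loss of luciferase signal in PGC/ERR cells. Cells (2,000/well) are treated with compounds in DMSO after a 6 h settling period and read by One-Glo luminescence after 18 h.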

[7] = qHTS assay to identify small molecule agonists of the estrogen related receptor signaling pathway with the pleiotropic PPARgamma coactivator (PGC) from Tox21 10K library (AID 1224842); further: nearly all actives have a fitted effect of over 15% in size; further: potency means the concentration at half of the fitted maximal effect; on activation: on the % scale 0 is the no-effect control and ±100 the full control effect
Summary of the method: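 PGC/ERR reporter cell line, 2,000 cells per well, incubated 6 h at 37 C before 23 nL compound in DMSO was added. After 18 h at 37 C, One-Glo luminescence read following 30 min at room temperature.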

[8] = qHTS assay to identify small molecule agonists of H2AX (AID 1224845; active means well fitted activation curve with a large enough effect in the signal ratio in the repeat runs, not every such curve was filed as active; the % refers to the signal ratio; further: potency means the concentration at half of the fitted maximal effect)
Summary of the method: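 Wild-type CHO-K1 cells, plated overnight, exposed 3hr at 37C to 15 concentrations (0.76% DMSO final). Lysed, then HTRF anti-pH2AX (S139) cryptate and anti-H2AX-d2 antibodies, 24 hr room temperature; 665/620 nm emission read.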

[9] = qHTS assay to identify small molecule agonists of H2AX - cell viability counter screen (AID 1224847; calls by dose curve; further: nearly all actives have a fitted effect of over 30% in size; further: potency means the concentration at half of the fitted maximal effect)
Summary of the method: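 After overnight plating of 1000 CHO-K1 cells per well, a 15-concentration compound series was applied for 3 hr at 37C. Luminescence from CellTiter-Glo, read following 30 min at room temperature, reflected cell viability.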

[10] = qHTS assay to identify small molecule antagonists of the estrogen related receptor (ERR) signaling pathway from Tox21 library (AID 1224848); further: nearly all actives have a fitted effect of over 50% in size; further: potency means the concentration at half of the fitted maximal effect
Summary of the method: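 ERR reporter cell line (from NTP) seeded 2,000 cells/well, rested 6 h at 37 C/5% CO2, then pin-dosed with compounds in DMSO. After 18 h at 37 C, ONE-Glo added; luminescence read after 30 min at room temperature.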

[11] = A CellTox Green Cytotoxicity Assay to monitor cytotoxicity in HEK293 cells - 0 hour (AID 1224869); further: on the % scale 0 is the no-effect control and ±100 the full control effect; nearly all actives have a fitted effect of over 50% in size
Summary of the method: (§1)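 Cytotoxicity was tracked continuously in HEK293 cells by a DNA-binding dye excluded from viable cells. Compounds were transferred in DMSO 5 h after seeding; fluorescence was recorded at intervals up to 40 h.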

[12] = A CellTox Green Cytotoxicity Assay to monitor cytotoxicity in HEK293 cells - 40 hour (AID 1224871); further: nearly all actives have a fitted effect of over 45% in size; further: potency means the concentration at half of the fitted maximal effect
Summary of the method: as §1

[13] = target: Thyrotropin receptor (Homo sapiens) (UniProt P16473); experiment: qHTS assay to identify small molecule agonists of the thyroid stimulating hormone receptor (TSHR) signaling pathway (AID 1224843; calls by dose curve; further: on the % scale 0 is the no-effect control and ±100 the full control effect; nearly all actives have a fitted effect of over 45% in size)
Thyrotropin receptor (Homo sapiens), sequence (P16473 whole entry, looked up): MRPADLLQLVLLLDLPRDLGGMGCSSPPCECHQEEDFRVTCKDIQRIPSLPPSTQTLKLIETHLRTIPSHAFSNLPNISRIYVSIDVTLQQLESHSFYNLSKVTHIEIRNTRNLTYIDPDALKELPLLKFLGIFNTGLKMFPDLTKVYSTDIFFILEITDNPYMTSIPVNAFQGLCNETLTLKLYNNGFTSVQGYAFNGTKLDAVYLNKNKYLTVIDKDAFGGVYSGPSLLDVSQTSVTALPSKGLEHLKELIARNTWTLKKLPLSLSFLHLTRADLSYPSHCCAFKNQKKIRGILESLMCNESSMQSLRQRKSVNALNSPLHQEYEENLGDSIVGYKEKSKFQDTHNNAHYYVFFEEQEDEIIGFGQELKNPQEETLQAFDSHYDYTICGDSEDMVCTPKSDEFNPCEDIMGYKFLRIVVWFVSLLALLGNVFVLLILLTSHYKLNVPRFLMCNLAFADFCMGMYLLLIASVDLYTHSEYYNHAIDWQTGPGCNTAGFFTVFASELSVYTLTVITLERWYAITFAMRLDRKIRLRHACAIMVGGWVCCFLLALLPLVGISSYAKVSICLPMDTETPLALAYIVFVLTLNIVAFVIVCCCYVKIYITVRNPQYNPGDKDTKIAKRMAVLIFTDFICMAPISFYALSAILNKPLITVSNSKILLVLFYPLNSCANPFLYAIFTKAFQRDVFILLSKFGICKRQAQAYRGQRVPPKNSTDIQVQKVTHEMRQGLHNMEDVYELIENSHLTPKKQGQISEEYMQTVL
Summary of the method: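 TSHR-HEK293 cells in agonist mode, 30 min room-temperature step, then cAMP measured by competitive HTRF (cAMP-d2 with anti-cAMP cryptate) after 1 h at room temperature. Tested at 15 concentrations in triplicate.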

[14] = qHTS assay to identify small molecule agonists of the hypoxia (HIF-1) signaling pathway - cell viability counter screen (AID 1224844; calls by dose curve; further: nearly all actives have a fitted effect of over 50% in size; further: potency means the concentration at half of the fitted maximal effect)
Summary of the method: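 Tox21 10K compounds were added to HRE-bla ME-180 cells (0.5% dialyzed FBS) and incubated 17 hrs at 37C; ATP-based CellTiter-Glo luminescence then reported cell viability in the same wells.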

[15] = qHTS assay to identify small molecule agonists of the estrogen related receptor (ERR) signaling pathway from Tox21 library (AID 1224849; calls by dose curve; further: on the % scale 0 is the no-effect control and ±100 the full control effect; nearly all actives have a fitted effect of over 15% in size); details: ERR reporter cell line, ONE-Glo luciferase, 18 h; at 92.4 µM (top of the series) unless noted
Summary of the method: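 Agonist signal is luciferase luminescence from an ERR reporter cell line treated 18 h at 37 C with DMSO-dissolved compounds, read 30 min after ONE-Glo addition at room temperature.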

[16] = qHTS RealTime-Glo MT Cell Viability Assay in HepG2 cells - 24 hour (AID 1224867); further: nearly all actives have a fitted effect of over 50% in size; further: potency means the concentration at half of the fitted maximal effect
Summary of the method: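 Luminescence read-out: viable HepG2 cells reduce a prosubstrate to a NanoLuc substrate, giving a signal proportional to live cell number. Reads taken at 0, 8, 16, 24, 32 and 40 h of compound exposure at 37 C.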

[17] = qHTS RealTime-Glo MT Cell Viability Assay in HEK293 cells - 32 hour (AID 1224868); further: nearly all actives have a fitted effect of over 50% in size; further: potency means the concentration at half of the fitted maximal effect
Summary of the method: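 Nonlytic real-time viability readout: viable cells convert prosubstrate to NanoLuc substrate, giving luminescence proportional to live cell number. HEK293, 600 cells/well, compound added after 5 h, continuous culture at 37 C.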

[18] = qHTS RealTime-Glo MT Cell Viability Assay in HepG2 cells - 40 hour (AID 1224870); further: nearly all actives have a fitted effect of over 50% in size; further: potency means the concentration at half of the fitted maximal effect
Summary of the method: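 HepG2 cells (600/well) mixed with RealTime-Glo MT reagent, settled 5 h at 37 C/5% CO2 before compound addition. Nonlytic NanoLuc luminescence from viable-cell prosubstrate reduction read repeatedly during 40 h treatment at 37 C.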

[19] = qHTS assay to identify small molecule agonists of the constitutive androstane receptor (CAR) signaling pathway - cell viability counter screen (AID 1224836); further: nearly all actives have a fitted effect of over 45% in size; further: potency means the concentration at half of the fitted maximal effect
Summary of the method: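 Multiplexed viability check: HepG2-CYP2B6-hCAR cells, 15-point compound dosing, 0.75 uM PK11195 final, 23 h at 37 C, CellTiter-Fluor fluorescence.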

[20] = qHTS assay to identify small molecule agonists of the hypoxia (HIF-1) signaling pathway (AID 1224846; active means well fitted activation curve with a large enough effect in the signal ratio in the repeat runs, not every such curve was filed as active; the % refers to the signal ratio; further: on the % scale 0 is the no-effect control and ±100 the full control effect)
Summary of the method: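 Steps: seed ME-180 HRE-bla cells (2,000/well, 0.5% dialyzed FBS); incubate 5 hrs at 37C; pin-transfer compounds or DMSO; incubate 17 hrs; add LiveBLAzer B/G substrate CCF4-AM; measure reporter activation by FRET.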

CC(=O)[O][Sn]([c]1ccccc1)([c]1ccccc1)[c]1ccccc1
active: Potency [1] 2240 nM | Potency [2] 154 nM | Potency [3] 54.5 nM | Potency [5] 172 nM | Potency [6] 545 nM | Potency [8] 101 nM | Potency [9] 142 nM | Potency [10] 77 nM | Potency [12] 219 nM
inactive: Potency [4] | Potency [7] | Potency [11]

COP(=O)(OC)Oc1ccc([N+](=O)[O-])cc1
inactive: Potency [1] | Potency [3] | Potency [4] | Potency [7] | Potency [13] | Potency [14] | Potency [8] | Potency [9] | activity change, positive = activation [15] -54.1% | Potency [16] | Potency [17] | Potency [11] | Potency [18] | Potency [12]
active: Potency [6] 21700 nM | Potency [10] 30600 nM

COCCC#N
inactive: Potency [1] | Potency [19] | Potency [2] | Potency [5] | Potency [13] | Potency [14] | Potency [20] | Potency [9] | Potency [16] | Potency [11] | Potency [18] | Potency [12]

C[N+]1(C)[C@@H]2CC[C@H]1CC(OC(=O)C(CO)c1ccccc1)C2 (stereo partly specified)
active: Potency [18] 23900 nM
inactive: Potency [1] | Potency [19] | Potency [2] | Potency [5] | Potency [13] | Potency [14] | Potency [8] | Potency [9] | Potency [16] | Potency [17] | Potency [11] | Potency [12]

Nc1ccc(N=Nc2ccccc2)cc1
inactive: Potency [3] | Potency [13] | Potency [10] | Potency [16] | Potency [11] | Potency [18] | Potency [12]
active: Potency [1] 2240 nM | Potency [4] 30600 nM | Potency [5] 24300 nM | Potency [7] 3060 nM | activity change, positive = activation [15] 69.2%

c1cc[n+]2c(c1)-c1cccc[n+]1CC2
inactive: Potency [1] | Potency [3] | Potency [5] | Potency [13] | Potency [14] | Potency [8] | Potency [20] | Potency [9] | Potency [16] | Potency [17] | Potency [11] | Potency [18]

N#Cc1c[nH]cc1-c1cccc2c1OC(F)(F)O2
inactive: Potency [1] | Potency [19] | Potency [2] | Potency [7] | Potency [14] | activity change, positive = activation [15] -48.5% | Potency [16] | Potency [11] | Potency [18]
active: Potency [10] 27300 nM | Potency [17] 6.92 µM

CCN(CC)C(=S)S
active: Potency [19] 54.9 µM and 12.1 µM and 19.3 µM | Potency [2] 13.6 µM and 17.2 µM | Potency [5] 30.9 µM and 6.08 µM and 13.7 µM | Potency [14] 19.7 µM and 8.66 µM and 9.77 µM | Potency [17] 24.8 µM and 4.87 µM and 11 µM | Potency [12] 17.5 µM and 4.34 µM and 9.77 µM
inactive: Potency [1] | Potency [13] | Potency [9]
inactive and 21.9 µM (active): Potency [16] | Potency [18]

CC(C)c1c(CN(C)C(C)Cc2ccccc2)n(C)n(-c2ccccc2)c1=O (stereo unspecified)
inactive: Potency [1] | Potency [2] | Potency [3] | Potency [5] | Potency [8] | Potency [20] | Potency [9] | Potency [16] | Potency [11] | Potency [18] | Potency [12]
active: Potency [4] 13300 nM

From PubChem BioAssay (Tox21)
